From publication PMC13423814 come the findings set out here.

The target of one test is Histone H4 (UniProt P62805).
Test [1] deals with Heterogeneous nuclear ribonucleoprotein A/B (UniProt Q99729).
In test [2] the target is Heterogeneous nuclear ribonucleoprotein A0 (UniProt Q13151).
In test [3] the target is Heterogeneous nuclear ribonucleoprotein U (UniProt Q00839).
The target in test [4] is Non-POU domain-containing octamer-binding protein (UniProt Q15233).
Test [5] has as its target Polypyrimidine tract-binding protein 1 (UniProt P26599).
The target in test [6] is Heterogeneous nuclear ribonucleoproteins C1/C2 (UniProt P07910).

Take “SWI/SNF-related matrix-associated actin-dependent regulator of chromatin subfamily A member 2, P51531”: the “listed as a hit” value in the test with Histone H4 was “yes”.

Take “Heterogeneous nuclear ribonucleoproteins C1/C2, P07910”: the “listed as a hit” value in test [1], in test [2], in test [3], in test [4] and in test [5] was “yes” throughout.

In the case of “Heterogeneous nuclear ribonucleoprotein R, O43390”, the “listed as a hit” value in test [6] is on record as “yes”.
